This note sets out measurements from PubChem BioAssay.

The structures appear in SMILES notation. Values joined by “and” are separate entries in the source; they are usually repeats but may differ in a detail not shown here. Equal entries are not always repeated. A number with no mark means an inactive call. Active and inactive are the calls of the source.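 How the source made its calls: active means growth inhibition above 50% at the single 2 µM test dose, taken to imply half-maximal potency below 2 µM; inactive means the rest.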

This assay in a line: antimalarial activity against Dd2 strain (AID 2302).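 Further: 0% = DMSO untreated growth and 100% = chloroquine plus artemisinin killed control.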 The note with it: P. falciparum Dd2 in RBCs, LDH growth readout, 72 h; at 2 µM; stronger effect = higher value.
With `c1cc2nc(CCCCCc3nc4ccc(C5=N[C@@H]6CCCC[C@@H]6N5)cc4[nH]3)[nH]c2cc1C1=N[C@@H]2CCCC[C@@H]2N1`, the growth inhibition is 98% (active). As to `Oc1ccc(-c2nc(-c3ccc4oc5ccc(-c6[nH]c(-c7ccc(O)cc7)nc6-c6ccccc6)cc5c4c3)c(-c3ccccc3)[nH]2)cc1`, the growth inhibition was 71% (active). Turning to `CC(C)C[C@@H](C(=O)N[C@H](C(=O)Nc1nccs1)C(C)(C)C)[C@H](CCC(F)(F)F)N(O)C=O`, the growth inhibition is 71% (active). In the case of `COc1ccc(Nc2nc(NN=Cc3cc(Br)ccc3O)nc(Nc3ccc([N+](=O)[O-])cc3)n2)cc1`, the growth inhibition is 37%.

On to `Oc1cccc(-c2nc(-c3ccccc3)c(-c3ccc4oc5ccc(-c6[nH]c(-c7cccc(O)c7)nc6-c6ccccc6)cc5c4c3)[nH]2)c1`, for which the growth inhibition was 35%. `COc1cc(-c2nc(-c3ccc4c(c3)CCC4=NO)c(-c3ccncc3)[nH]2)ccc1OCCN1CCN(C)CC1`: the growth inhibition was 77% (active). As to `NC(N)=NN=Cc1c[nH]c2ccc(-c3ccccc3)cc12`, the growth inhibition is 61% (active). Turning to `Oc1cccc(-c2nc(-c3cccc(I)c3)c(-c3ccc(-c4nc(-c5cccc(O)c5)[nH]c4-c4cccc(I)c4)cc3)[nH]2)c1`, the growth inhibition is 66% (active).

For `C[C@@H]([C@@H](CCCc1ccc(Cl)cc1)C(=O)N[C@H](C(=O)Nc1cccnc1)C(C)(C)C)N(O)C=O`, the growth inhibition was 99% (active). Under `CCOc1cc(C=NNc2nc(C)cc(-n3nc(C)cc3C)n2)ccc1O` stands 52% (active); under `Oc1ccc2ccccc2c1C=NNc1nc(Nc2ccccc2)nc(N2CCOCC2)n1`, 49%; under `COc1cc(C=NNc2ccnc3cc(Cl)ccc23)ccc1O`, 100% (active).

`CCC[C@@H]([C@@H](CC1CCCCC1)C(=O)N[C@H](C(=O)Nc1ccccn1)[C@H](C)CC)N(O)C=O`: the growth inhibition was 87% (active).

Consider `CN(C)C[C@H](O)[C@@H](c1ccccc1)c1ccc(Cl)cc1`, for which the growth inhibition is 4%.

In the case of `CCCC[C@@H](C(=O)NCc1ccccc1C(F)(F)F)N1C(=O)CCC1C(=O)Nc1ccc([N+](=O)[O-])cc1` (stereo not given in full), the growth inhibition was 2%. The figure for `CC(=NO)C1=C(O)C(c2ccccc2)N(c2ccccc2)C1=O` (stereo not given) is 23%; for `Oc1ccc2ccccc2c1C=NNc1nc(Nc2ccccc2)nc(Nc2ccccc2)n1` it is 73% (active); for `CO[C@H](C)[C@H](NC(=O)[C@H](CC(C)C)[C@H](CCC(F)(F)F)N(O)C=O)C(=O)Nc1nccs1` it is 96% (active). On to `COc1ccc2nc(C)cc(NN=Cc3cc(C)ccc3O)c2c1`, for which the growth inhibition is 100% (active). Regarding `Cc1[nH]c2ccccc2c1C=NNc1nc(Nc2ccccc2)nc(Nc2ccccc2)n1`, the growth inhibition is 23%. As for `CCC[C@@H]([C@@H](CC(C)C)C(=O)N[C@@H](CCCN=C(N)NS(C)(=O)=O)C(=O)Nc1nccs1)N(O)C=O`, the growth inhibition was 41%. In the case of `Oc1cccc(-c2nc3ccc(C4=N[C@H]5CCCC[C@H]5N4)cc3[nH]2)c1`, the growth inhibition was 97% (active). Consider `Oc1ccc(C=NNC(=S)Nc2cccc3ccccc23)c(O)c1`, for which the growth inhibition was 72% (active). Regarding `CCC[C@@H]([C@@H](CC1CCCCC1)C(=O)N[C@H](C(=O)Nc1nccc(N)n1)C(C)(C)C)N(O)C=O`, the growth inhibition was 82% (active). As to `COc1cc(-c2nc(-c3ccc4c(c3)CCC4=NO)c(-c3ccncc3)[nH]2)ccc1OCCN1CCCCC1`, the growth inhibition is 80% (active). Turning to `O=C(Nc1cccc(-c2nn3ccccc3c2-c2ccnc(Nc3ccc(-c4cc[nH]n4)cc3)n2)c1)c1c(F)cccc1F`, the growth inhibition is 98% (active). As for `ON=C1CCc2cc(-c3nc(-c4cccc(OCCNCc5ccc(F)cc5)c4)[nH]c3-c3ccncc3)ccc21`, the growth inhibition is 69% (active). Take `N=C(N)c1ccc(C=Cc2ccc(C(=N)N)cc2O)cc1`: the growth inhibition was 80% (active). Turning to `COc1ccc2ncc(F)c(CCN3C[C@H](CNCc4nc5c(cc4Cl)OCC(=O)N5)[C@H](O)C3)c2n1`, the growth inhibition is 15% and 23% and 30%. In the case of `O=C(/C=C/c1ccc(Cl)c(Cl)c1)NCCCCCN1CC[C@H](c2c[nH]c3ccccc23)[C@@H](O)C1`, the growth inhibition was -2%. The figure for `COc1ccc(Nc2nc(NN=Cc3cc(Cl)ccc3O)nc(Nc3ccccc3)n2)cc1` is 10%; for `CC[C@H](C)[C@H](NC(=O)[C@H](CC1CCCCC1)[C@H](CC)N(O)C=O)C(=O)Nc1ccccn1` it is 95% (active); for `CN(C)c1nc(NN=Cc2cc(Cl)ccc2O)nc(Nc2ccc(F)cc2)n1` it is 46%.

For `CCC[C@@H]([C@@H](CC(C)C)C(=O)N[C@@H](CCCCNC(=O)OCc1ccccc1)C(=O)Nc1ncccn1)N(O)C=O`, the growth inhibition is 98% (active). Consider `COc1ccc(Nc2nc(NN=Cc3cc(Br)c(O)cc3O)nc(Nc3ccc([N+](=O)[O-])cc3)n2)cc1`, for which the growth inhibition is 23%. With `COc1ccc2nccc([C@@H](O)CN3CC[C@H](NCc4nc5c(cc4Cl)SCC(=O)N5)[C@H](F)C3)c2c1`, the growth inhibition is 94% (active) and 100% (active). Take `O=[N+]([O-])c1ccc(C=NO)nc1`: the growth inhibition was 98% (active).

As to `CC[C@@H]([C@@H](CC(C)C)C(=O)N[C@@H](CCCCNC(=O)OCc1ccccc1)C(=O)Nc1ccccn1)N(O)C=O`, the growth inhibition is 99% (active). As for `Nc1c2c(nc3ccccc13)C(=Cc1ccc(O)cc1)CCC2`, the growth inhibition was 6%. Turning to `Cc1[nH]c2c(c(=O)c1Cl)-c1ccc(Oc3cccc(C(F)(F)F)c3)cc1C2=O`, the growth inhibition was 97% (active).
